According to PubChem BioAssay AID485317 (Broad Institute, 2010):
Out of some 290,000 compounds screened, about 11,000 (3.8%) were called active.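 The calls were made as follows: active = mean replicate inhibition above about 79%, with every replicate also reaching it (limit read from the data); inconclusive = only one of the two criteria met; inactive = mean below limit and not every replicate reaching it.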 This excerpt belongs to a sample that is enriched for actives.

The compounds below were run against FAD-linked sulfhydryl oxidase ALR (Homo sapiens) (UniProt P55789) (assay: ALR-catalysed DTT oxidation blockers – biochemical, H2O2 detection, HRP-luminol luminescence, single point, primary screen (AID 485317)). Details: purified ALR, hits give high values, concentration not given here.
Chain of FAD-linked sulfhydryl oxidase ALR (Homo sapiens) (P55789 whole entry, looked up): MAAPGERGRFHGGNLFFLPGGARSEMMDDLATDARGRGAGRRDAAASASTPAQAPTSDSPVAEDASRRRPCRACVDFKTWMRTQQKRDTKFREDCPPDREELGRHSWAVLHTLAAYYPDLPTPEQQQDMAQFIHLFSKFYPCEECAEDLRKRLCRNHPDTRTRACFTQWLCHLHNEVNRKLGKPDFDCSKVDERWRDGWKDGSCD
For `COc1ccc(S(=O)(=O)N2CCOCC2)cc1NC(=O)Cc1c(F)cccc1Cl`, the inhibition was -4.89% (inactive).
In the case of `COC(=O)c1ccc(CSc2nncn2N)cc1`, the inhibition is reported as -17.1% (inactive).
For `CCCCCCc1ccc(O)cc1O`, the inhibition was 84.4% (active).
With `O=C(Nc1ccc2nc3n(c(=O)c2c1)CCCC3)c1ccc(Cl)nc1` the inhibition was 0.685% (inactive).
For `Cc1ccc(CNC(=O)COC(=O)C2CCC2)cc1`, the inhibition was 2.97% (inactive).
In the case of `O=C(NC1CCCCC1)c1ccc(CNc2c(N3CCOCC3)c(=O)c2=O)cc1`, the inhibition is reported as 96.3% (active).
With `O=C(/C=C/c1ccccc1)c1ccoc1` the inhibition was 13.2% (inactive).
For `O=[N+]([O-])c1cccc(Nc2c3ccccc3nc3ccccc23)c1`, the inhibition was -6.1% (inactive).
With `O=C(CN1CCN(c2ccc(Cl)cc2)CC1)N1CCCC1` the inhibition was 97.8% (active).
`O=C(N/N=C/c1ccc2c(c1)OCO2)c1ccc(Cn2cc([N+](=O)[O-])cn2)o1` was tested, and the inhibition was 29.3% (inactive).
For `COc1ccc(NC(=O)CCC(=O)N2CCN(S(=O)(=O)c3ccc(C)cc3)CC2)c(OC)c1`, the inhibition was -6.29% (inactive).
With `Cc1nc2ccccc2nc1N/N=C/c1ccc(O)cc1O` the inhibition was 95.7% (active).
For `Cc1csc(=O)n1CC(=O)Nc1ccc(S(C)(=O)=O)cc1`, the inhibition was 2.59% (inactive).
For `CCOC(=O)Cc1csc(NC(=O)CSc2nnc(-c3cccnc3)n2Cc2ccco2)n1`, the inhibition was -5.11% (inactive).
For `NC(=O)NC(CC(=O)NNC(=O)c1ccccn1)c1ccc(Cl)cc1` (configuration not stated), the inhibition was -14% (inactive).
`COC(=O)c1nc(NC(=O)c2ccc(Cl)cc2)n[nH]1` was tested, and the inhibition was -3.46% (inactive).
For `CCNc1nc(NCC)nc(N/N=C/c2ccc(O)c(OC)c2)n1`, the inhibition was 99.1% (active).
For `Cc1ccc(C)c(C(=O)COC(=O)Cn2[nH]c(=O)c3ccccc3c2=O)c1`, the inhibition was -2.55% (inactive).
In the case of `Cc1cccc(NC(=O)C2CCN(S(=O)(=O)c3cccc4cccnc34)CC2)c1`, the inhibition is reported as 88.1% (active).
In the case of `CC(=O)N1CCCc2cc(S(=O)(=O)CCC(=O)N3CCN(c4ccccc4)CC3)ccc21`, the inhibition is reported as 61.3% (inactive).
`Cc1ccc(S(=O)(=O)N2[C@@H](c3cccc4ccccc34)C(C(=O)O)=C[C@H]2C(C)(C)C)cc1` was tested, and the inhibition was 9.1% (inactive).
In the case of `CCN1C(=O)[C@H]2[C@@H](c3ccc(SC4CCCCC4)c(OC)c3)N[C@@](Cc3ccccc3)(C(=O)OC)[C@H]2C1=O`, the inhibition is reported as -5.65% (inactive).
With `CCN(c1ccccc1)S(=O)(=O)c1cccc(C(=O)NCc2ccccc2CN2CCOCC2)c1` the inhibition was -5.99% (inactive).
With `COc1ccccc1OCC(=O)OCc1cc(-c2ccco2)on1` the inhibition was -3.11% (inactive).
For `COc1cc2ccccc2cc1C(=O)Nc1nc(C)c(C(C)=O)s1`, the inhibition was -3.67% (inactive).
In the case of `CC(=O)Oc1cccc(N2C(=O)C3CC=C(Cl)CC3C2=O)c1` (configuration not stated), the inhibition is reported as -19% (inactive).
With `COc1ccc(C(=NN)c2ccc(OC)cc2)cc1` the inhibition was 0.931% (inactive).
